TEAD-YAP inh – TEAD-YAP interaction inhibition, primary screen, TEAD-YAP interaction inhibitor project, luminescence, HEK-TIYL cells | TEAD-Gal4/YAP UAS-luciferase luminescence | inhibition, % at 9.12 µM | hit rate 1.4% among 640,000; in the data active = inhibition above about 32%;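 note: 0% = median of test compound wells and 100% = reference inhibitor wells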
GPR151 activ – activators of human GPR151, primary screen, cell-based, PathHunter beta-arrestin, luminescence | PathHunter beta-arrestin GPR151 cells | activation, % at 11.2 µM | hit rate 1% among 650,000; in the data active = activation above about 4.9%;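 note: 0% = median of compound wells and 100% = cells with positive control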
FBW7 act – FBW7 E3 ligase activators, primary screen, biochemical, AlphaScreen, human. normalized activity (activation), % at 26.1 µM. AID 1259310, 2017. hit rate 0.13% among 650,000. AlphaScreen FBW7–phospho-cyclin E peptide binding, activator screen; in the data active = normalized activity above about 1.9%;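 note: purified mutant Fbw7 with reduced substrate affinity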
Target sequence (Q969H0 whole entry, looked up): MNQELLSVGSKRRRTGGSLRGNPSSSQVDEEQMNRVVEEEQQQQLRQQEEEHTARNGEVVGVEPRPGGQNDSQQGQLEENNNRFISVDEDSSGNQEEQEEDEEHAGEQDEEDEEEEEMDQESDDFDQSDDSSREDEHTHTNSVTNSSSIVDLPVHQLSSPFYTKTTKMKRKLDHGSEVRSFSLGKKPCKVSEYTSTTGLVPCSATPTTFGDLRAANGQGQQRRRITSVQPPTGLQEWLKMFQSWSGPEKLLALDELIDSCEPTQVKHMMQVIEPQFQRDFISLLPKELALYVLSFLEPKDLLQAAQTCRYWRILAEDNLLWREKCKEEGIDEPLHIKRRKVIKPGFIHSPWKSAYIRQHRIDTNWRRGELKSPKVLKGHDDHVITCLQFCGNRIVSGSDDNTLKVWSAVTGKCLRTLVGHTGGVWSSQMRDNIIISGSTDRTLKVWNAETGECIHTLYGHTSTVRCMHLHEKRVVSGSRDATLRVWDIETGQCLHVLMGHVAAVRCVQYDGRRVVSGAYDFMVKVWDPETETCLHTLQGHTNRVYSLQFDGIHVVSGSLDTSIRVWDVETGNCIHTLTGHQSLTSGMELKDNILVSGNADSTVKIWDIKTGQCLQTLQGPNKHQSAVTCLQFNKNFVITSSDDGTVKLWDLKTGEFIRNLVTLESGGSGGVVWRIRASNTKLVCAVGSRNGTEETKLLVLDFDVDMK
MITF primary – MITF inhibitors, primary screen, biochemical, AlphaScreen, human; Microphthalmia-associated transcription factor (Homo sapiens), O75030; AlphaScreen MITF homodimerization, bead proximity signal; inhibition, % at 2.6 µM; hit rate 0.91% among 650,000; AID 1259374, 2018; in the data active = inhibition above about 50%;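 note: 0% = vehicle wells with protein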
GPR151 confirm – GPR151 activators, triplicate retest, confirmation, cell-based, PathHunter beta-arrestin, luminescence; shares compounds with GPR151 activ; GPR151 PathHunter beta-arrestin cells, 90 min; % of EA-reagent control over plate median; activation, % at 11.2 µM; 6,700 tested, under 10 active; AID 1508609, 2020;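 active = mean percent activation across replicates above the confirmation screen cutoff of 4.91%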
GPR119 counter – GPR119 activators in beta-arrestin cells, counter-screen for GPR151 activator project, cell-based, PathHunter beta-arrestin, luminescence, triplicate; shares compounds with GPR151 activ; 90 min; 0 = compound-well median, 100 = enzyme-acceptor control; activation, % at 11.2 µM; AID 1508611, 2020; hit rate 0.3% among 6,700;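 active = mean percent activation in the counterscreen above 29.09%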;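 note: counterscreen on off-target GPR119 to flag nonselective hits from the GPR151 activator screen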
* = called active by the depositor; / = no result given. This is a sample that favours compounds with a hit; in the whole collection about 3.5% have one here.

SMILES	TEAD-YAP inh	GPR151 activ	FBW7 act	MITF primary	GPR151 confirm	GPR119 counter
CCCCCCOc1ccc(NC(=O)c2cccc(C(=O)OC(C)C)n2)cc1	-3.0	0.9	0.0	1.8	/	/
COc1ccc(/C=C2/SC(=S)N(Cc3ccco3)C2=O)c(OC)c1	-7.6	0.0	0.2	15.8	/	/
CCS(=O)(=O)N1CCN=C1SCc1cccc([N+](=O)[O-])c1	5.6	0.4	0.0	34.4	/	/
Nc1nc(N2CCC(N3CCOCC3)CC2)nc2c1ncn2Cc1ccc(C(F)(F)F)cc1	-11.1	6.4*	0.0	-7.8	-0.5	-1.3
O=C(CCCNc1ccccc1)N/N=C/c1ccccc1O	5.8	-1.0	0.3	-5.4	/	/
CN(C(=O)C1CC1)c1nc(-c2ccc(Cl)cc2)cs1	-17.5	0.0	-0.2	8.3	/	/
O=C(NCC1COc2ccccc2O1)c1ccccc1F (stereo unspecified)	-47.8	0.1	0.0	-2.2	/	/
O=c1cc2ncc(-c3[nH]ncc3[N+](=O)[O-])cn2[nH]1	4.1	-0.2	-0.2	4.7	/	/
Cc1[nH]c2ccccc2c(=O)c1Br	7.0	5.6*	0.0	11.3	0.0	7.5
COc1ccc(Cl)cc1NC(=O)c1cnc(SC)nc1C	-8.6	0.4	0.0	-2.4	/	/
COCCNC(=O)CN(C(=O)CCC(=O)Nc1ccccn1)c1ccc2c(c1)OCO2	-4.6	-0.8	0.4	8.3	/	/
COc1cc2nc(CN3CCc4ccccc4C3)nc(N)c2cc1OC	-11.7	-0.8	0.7	34.8	/	/
COCCNC(=O)C1CCCN(S(=O)(=O)c2c(C)noc2/C=C/c2cccs2)C1 (stereo unspecified)	-0.3	5.3*	-0.4	-8.4	0.9	3.8
COc1ccc(Cl)c2sc(N3CCN(C(=O)/C=C/c4cccs4)CC3)nc12	1.9	-0.9	0.0	-1.4	/	/
COc1ccc(Cl)cc1/C=C/c1[nH]c(=O)[nH]c(=O)c1[N+](=O)[O-]	5.2	7.3*	-0.1	-19.1	1.6	24.0
Cc1ccc(Cl)c(OCCN2CCNCC2)c1	-9.3	-0.2	0.0	4.5	/	/
CCNc1nc(NCCN2CCOCC2)c2ncn(-c3ccsc3)c2n1	33.5*	6.5*	0.1	0.4	-1.8	-10.3
CNS(=O)(=O)c1cccc(C(=O)OCc2cc(C(C)=O)ccc2OC)c1	-8.7	5.0*	0.0	-2.1	0.3	3.4
Cc1ccc(Nc2nc(N(C)C)nc3c2cnn3C)cc1C	-9.8	6.2*	0.2	9.7	2.6	9.1
O=C(NC1CCCCCC1)c1ccc(N2CCCC2=O)cc1	-22.0	-3.1	-0.4	6.9	/	/
COC(=O)Cc1c(C)c2ccc(OCC(=O)OC(C)(C)C)c(C)c2oc1=O	9.6	-1.1	0.2	-14.2	/	/
O=C(Cn1c(=O)c2ccccc2n2nncc12)NCc1ccccc1Cl	-0.7	0.5	-0.1	-1.3	/	/
CC(C)(CN1CCN(c2ccccc2)CC1)NS(=O)(=O)c1ccccc1	-7.0	5.5*	-0.2	4.7	0.0	-3.7
CCN(Cc1ccco1)C(=O)Cn1nc2n(Cc3ccccc3F)c3ccccc3n2c1=O	1.5	6.6*	-0.1	-7.4	0.1	2.8
CN1CCN(c2cc(-c3cn[nH]c3)ccc2NC(=O)Cc2cccc(Cl)c2)CC1	-5.8	5.2*	0.0	13.6	6.6*	54.2*
SMILES	TEAD-YAP inh	GPR151 activ	FBW7 act	MITF primary	GPR151 confirm	GPR119 counter
COc1ccc2nc3sc(C(=O)Nc4cccc(C(C)=O)c4)c(N)c3cc2c1	-75.2	5.3*	0.1	-11.3	0.1	23.1
O=C(Nc1ccc(S(=O)(=O)NC2CCCCC2)cc1)Nc1cccc(Cl)c1	7.5	5.1*	0.1	13.1	0.2	10.8
CCN1C(=O)CC(Nc2ccc(N(C)C)cc2)C1=O (stereo unspecified)	5.6	-0.2	0.0	25.0	/	/
CC(=O)Nc1ccc(NC(=O)c2cccc(N3CCCC3CO)n2)cc1 (stereo unspecified)	9.0	5.6*	-0.1	-5.5	0.1	-4.1
O=C(Nc1nnc(C2CCCCC2)s1)C1CC1	1.2	1.0	0.0	7.4	/	/
O=C(O)CCc1ccc(-c2cn3c(NC(=O)c4ccc(F)c(Cl)c4)cnc3cn2)cc1	4.6	0.8	0.3	6.3	/	/

From PubChem BioAssay
